From PubChem
D1 antagonist = Antagonist of Human D 1 Dopamine Receptor: qHTS; HEK293 TREx D1 cells, calcium flux, dopamine EC80; stronger effect = lower value; activity change, negative = inhibition, % at 10 µM; 360,000 tested, 3.2% active; D(1A) dopamine receptor (Homo sapiens), P21728; in the data active = activity change below about -30%
Target sequence (P21728 whole entry, looked up): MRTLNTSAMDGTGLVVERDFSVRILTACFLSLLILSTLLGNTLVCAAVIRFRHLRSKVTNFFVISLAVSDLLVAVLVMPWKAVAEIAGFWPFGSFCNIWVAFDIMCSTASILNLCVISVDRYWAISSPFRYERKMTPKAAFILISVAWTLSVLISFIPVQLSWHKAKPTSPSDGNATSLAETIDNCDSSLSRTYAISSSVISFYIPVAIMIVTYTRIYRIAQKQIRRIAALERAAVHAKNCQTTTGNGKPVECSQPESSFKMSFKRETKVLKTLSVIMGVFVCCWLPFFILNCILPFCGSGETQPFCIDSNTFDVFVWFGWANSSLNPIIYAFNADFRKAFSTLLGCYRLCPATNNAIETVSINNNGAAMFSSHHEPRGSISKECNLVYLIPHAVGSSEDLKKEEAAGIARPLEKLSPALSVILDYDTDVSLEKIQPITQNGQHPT
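After overnight tetracycline induction at 30 C, force-coupled D1 HEK293 cells took up a no-wash calcium dye at room temperature. Compounds were added and monitored 180 s, and the response to EC80 dopamine was then recorded.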
TRPV1 ag = HTS Assay for Compounds that Act as Agonists of the Vanilloid Receptor 1; Transient receptor potential cation channel subfamily V member 1 (Homo sapiens), Q8NER1; TRPV1-expressing cells, Fluo-8 calcium influx, agonist mode; activation, % at 8.33 µM; 320,000 tested, 0.19% active; AID 540275, 2011; in the data active = activation above about 80%; inconclusive = between about 30% and that limit
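Cells expressing TRPV1 were dye-loaded with Fluo-8 and read kinetically: 10 s baseline, 3 min after compound (agonist portion), then 2 min after EC20 capsaicin (allosteric enhancer portion). Calcium-bound dye fluorescence at 480/520 nm.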
TRPV1 potentiator = HTS Assay for Compounds that Act as Potentiators of the Vanilloid Receptor 1; potentiation, % at 8.33 µM; Transient receptor potential cation channel subfamily V member 1 (Homo sapiens), Q8NER1; AID 540277, 2011; TRPV1-expressing cells, Fluo-8 calcium influx, capsaicin EC20 potentiation; 320,000 tested, 0.02% active; in the data active = potentiation above about 80%; inconclusive = between about 30% and that limit
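Cells expressing TRPV1 were dye-loaded with Fluo-8 and read kinetically: 10 s baseline, 3 min after compound (agonist portion), then 2 min after EC20 capsaicin (allosteric enhancer portion). Calcium-bound dye fluorescence at 480/520 nm.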
D1 agonist = Allosteric Agonists of the Human D1 Dopamine Receptor: qHTS. 360,000 tested, 1% active. D(1A) dopamine receptor (Homo sapiens), P21728. AID 504660, 2011. HEK293 T-REx D1 cells, calcium flux, agonist mode. activation, % at 2 µM; in the data active = activation above about 30%
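Inducible HEK293 T-REx D1 cells, force-coupled to calcium signalling, were plated at 4000 cells/well with tetracycline and held overnight at 30 C. After no-wash calcium dye loading, compound-evoked calcium rise over 180 s flagged agonists.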
D1 potentiator = Potentiators of Human D1 Dopamine Receptor: qHTS. HEK293 TREx D1 cells, calcium flux, dopamine EC20 potentiation. potentiation, % at 10 µM. D(1A) dopamine receptor (Homo sapiens), P21728. AID 504651, 2011. 360,000 tested, 0.036% active; in the data active = potentiation above about 30%
A number is an active result; – = inactive; ? = inconclusive; · = not tested or not shown; ! = not active in a repeat. Shown are actives, neighbours in structure and some others; about 4.2% of the full set was active somewhere.

SMILES | D1 antagonist | TRPV1 ag | TRPV1 potentiator | D1 agonist | D1 potentiator
Cc1ccc(SCC(=O)OCC(=O)NC2CCCCCC2)cc1 | – | – | – | – | –
CCN(CC(=O)Nc1c(F)cccc1F)C(=O)Cn1[nH]c(=O)c2ccccc2c1=O | -49.6 | – | – | – | –
COc1ccc([C@H]2CC(=O)C=C(c3ccc(C)c(F)c3)C2)cc1 | – | ? | – | 56 | –
CCC(C)OC(=O)/C(C#N)=C\c1ccc(-c2ccccc2Cl)o1 (stereo unspecified) | – | · | · | – | –
O=c1c2ccccc2[nH]c(=S)n1CCCN1CCC(Cc2ccccc2)CC1 | -31 | – | – | – | –
OCCN(Cc1ccccc1)CC(O)COc1ccc2c(c1)OCO2 (stereo unspecified) | – | – | – | – | –
O=C1/C(=C\c2cc(Cl)c(O)c(Cl)c2)SC(=S)N1Cc1ccccc1 | -85 | – | – | 412 | –
COc1ccc(-c2cn3nc(N4CCCC(C(=O)NCc5ccccc5OC)C4)sc3n2)cc1 (stereo unspecified) | – | · | · | – | –
COc1ccc2c(c1)CCc1c(C(=O)N3CCOCC3)noc1-2 | – | 81 | – | – | –
Clc1ccc(CSc2nnc(-c3ccncc3)s2)cc1 | – | ? | – | – | –
Cc1cc(NC(=O)CCCn2c(C)c3cnn(-c4ccccc4)c(=O)c3c2C)ccc1Br | – | · | · | – | –
Cc1[nH]c(=O)[nH]c(=O)c1S(=O)(=O)N1CCCC(C(=O)NCCc2ccccc2)C1 (stereo unspecified) | – | – | – | – | –
CC1CCc2c(sc(NC(=O)c3cc(-c4ccc(Br)cc4)on3)c2C(N)=O)C1 (stereo unspecified) | – | · | · | – | –
Cc1cc(C)cc(N=Cc2ccc([N+](=O)[O-])s2)c1 | – | – | – | – | –
c1ccc(Cc2c[nH]c3ccccc23)cc1 | – | – | – | – | –
O=Cc1c[nH]c2ccccc12 | -55 | – | – | – | –
COc1ccc(OCC(O)CNC(=O)Nc2ccc(F)cc2)cc1 (stereo unspecified) | -38.0 | · | · | – | –
COc1ccccc1CNC(=O)c1cc2cccc3c2n1CCS3 | – | · | · | – | –
COc1ccc(Nc2ccnc3ccccc23)cc1 | -43 | – | – | – | –
O=C(CC1Oc2ccccc2NC1=O)NC1CCCC1 (stereo unspecified) | -40.1 | – | ? | – | –
CC(C)c1ccc(NC(=O)CSc2nc3ccccc3nc2Cc2ccccc2)cc1 | – | · | · | – | –
COc1ccc(CNC(=O)Cn2c(=O)oc3cc(S(=O)(=O)N4CCCC4)ccc32)cc1 | -41! | – | – | – | –
COc1ccc(OC)c(-c2csc(NC(=O)COC(=O)C3(C)CC3(Cl)Cl)n2)c1 (stereo unspecified) | -48.3 | – | – | – | –
Cc1ccc(-c2csc(NC(=O)CN3CCOCC3)n2)cc1C | – | 95 | – | – | –
CCc1ccc(C(=O)c2cn(CC(=O)Nc3ccc4c(c3)OCO4)c3ccc(CC)cc3c2=O)cc1 | – | · | · | – | –
SMILES | D1 antagonist | TRPV1 ag | TRPV1 potentiator | D1 agonist | D1 potentiator
CCOc1ccccc1NC(=S)N(CCOC)C1CCN(C(C)=O)CC1 | – | – | – | – | –
Cc1c(Cl)cccc1NC(=O)CSc1ncc(S(=O)(=O)c2ccc(C(C)C)cc2)c(=O)[nH]1 | – | · | · | – | –
COC(=O)c1[nH]c2ccc(C)cc2c1NC(=O)c1ccccc1[N+](=O)[O-] | -35.8 | – | – | – | –
COc1cc2c(cc1OC)CN(C(=O)/C=C/c1ccc(F)cc1)CC2 | – | ? | – | – | –
Cc1ccc(-n2nc(C(=O)N(C)c3ccc(C)c(C)c3)c3c4ccccc4n(C)c3c2=O)cc1 | – | · | · | – | –
CCCCOc1c(Cl)cc(C(=O)N(Cc2ccc(C)o2)C2CCS(=O)(=O)C2)cc1Cl (stereo unspecified) | – | · | · | – | –
CCOC(=O)Cn1c(S(=O)(=O)Cc2ccc(F)cc2)nc(-c2ccccc2)c1-c1ccccc1 | – | – | – | – | –
CC(=O)OCC1(C)CN(c2ccccc2)N(C(=O)c2ccc(C(C)(C)C)cc2)C1=O (stereo unspecified) | -63.8 | – | – | – | –
COc1cc(OC)c2c(-c3ccccc3)cc(=O)oc2c1C(CCN1CCN(c2ccccc2)CC1)c1ccc(N(C)C)cc1 (stereo unspecified) | -32 | – | – | – | –
CCSc1nnc2c(n1)OC(c1ccc(OC)cc1OC)N(C(C)=O)c1ccccc1-2 (stereo unspecified) | – | · | · | – | –
O=C(O)CSc1nc2ccccc2n1Cc1ccccc1 | – | – | – | – | –
Cc1ccc(CNC(=O)/C(C#N)=C\c2ccc(N(C)C)cc2)cc1 | – | – | – | – | –
CCc1c(C2(O)CCCCC2)[nH]c2cc(C(F)(F)F)ccc12 | – | – | – | 31.6 | –
CCCCOc1cccc(C(=O)Nc2ccc(N3CCN(CC)CC3)cc2)c1 | -51 | – | – | – | –
N#Cc1c(-n2ncnc2-c2ccc(F)cc2)sc2c1CCCCC2 | – | · | · | – | –
COc1ccc(OC)c(-c2cc(C(=O)Nc3c(C)nn(Cc4ccc(Cl)cc4)c3C)no2)c1 | – | – | – | – | –
COCCOCCn1c(/C=C/c2ccccc2)nc2ccccc21 | – | – | – | – | –
CC(=O)c1sc(NC(=O)C=C(C)C)nc1C | – | – | ? | – | –
COc1cc2c(cc1OC)CN(C(=O)CSc1ccc(F)cc1)CC2 | -87 | – | – | – | –
Cc1noc(NS(=O)(=O)c2ccc(N/C=C\C(=O)c3cccc4ccccc34)cc2)c1C | – | – | – | 43.0 | –
Cc1cc(C)c2c(-n3cccc3)c(C(=O)NCCCN3CCCCC3)sc2n1 | – | · | · | – | –
CS(=O)(=O)Nc1ccc(C(=O)NCCSC2CCCCC2)cc1 | – | ? | – | – | –
Cc1cccc(N2C(=O)N(Cc3cc(=O)n4ccccc4n3)c3ccccc3S2(=O)=O)c1 | -69 | · | · | – | –
CCCCc1ccc(NC(=O)Nc2cccnc2)cc1 | – | 85 | – | – | –
Cc1ccc(S(=O)(=O)C(CNC(=O)COc2ccccc2)c2cccs2)cc1 (stereo unspecified) | · | · | · | – | –
SMILES | D1 antagonist | TRPV1 ag | TRPV1 potentiator | D1 agonist | D1 potentiator
Cc1cc(C)c2ccc3c(C)c(C)nc3c2[nH]1 | -47 | – | – | – | –
O=C(N/N=C(\c1ccccc1)c1cccnc1)c1ccc(O)cc1 | – | – | – | – | –
O=C(N/C=C\c1ccccc1)NCc1ccc(Cl)cc1 | -31 | – | – | – | –
CCOC(=O)N1CCC(n2c(SCC(=O)N3CCC(C)CC3)nc3ccccc3c2=O)CC1 | – | 81 | – | – | –
CCOC(=O)c1sc(=S)n(-c2ccccc2)c1SC | – | – | – | – | –
COC(=O)c1ccc(CSc2nc3c([nH]c4ccccc43)c(=O)n2-c2cccc(OC)c2)o1 | -62 | · | · | – | –
